# Screening results deposited in PubChem BioAssay by NMMLSC.
# Sampled rows, rich in hits. Any-hit rate of the full collection: about 1.3%.
# Efflux pump inh = inhibitors of Candida antifungal efflux pumps expressed in yeast; S. cerevisiae Candida pump triplex, Nile Red efflux; inhibition, % at 10 µM; 330,000 compounds, 0.44% hits; AID 485275;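 active = plate passing quality check with inhibition over a set limit, or well fluorescence over plate mean plus 4 SD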;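 also: Nile Red retained in pooled yeast measured as flow cytometry median fluorescence; 0% = buffer negative control and 100% = Enniatin B positive control; higher means more Nile Red kept so more efflux inhibition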
# AGP1 TOR yeast = yeast TOR pathway AGP1-GFP modulation; GFP response vs DMSO, % at 10 µM; S. cerevisiae AGP1-GFP multiplex flow cytometry, 3 h; GFP as percent of DMSO wells; 320,000 compounds, 0.02% hits;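 active = GFP response relative to DMSO above a set limit, near screen average plus 3 SD, cut at about 150% in these data; inconclusive = fewer than 70 cells counted for the yeast strain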;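 also: median GFP channel fluorescence of the gated AGP1 strain per well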
# LAP4 TOR yeast = yeast TOR pathway LAP4-GFP modulation; S. cerevisiae LAP4-GFP multiplex, flow cytometry GFP, 3 h; median GFP as percent of DMSO wells; GFP response vs DMSO, % at 10 µM; 320,000 compounds, 0.34% hits; AID 2023;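 active = GFP response vs DMSO above a set limit, about the screen mean plus 3 SD, cut at about 150% in these data; inconclusive = under 70 cell events counted for the yeast strain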
# MEP2-GFP yeast = modulators of TOR pathway MEP2-GFP in S. cerevisiae; AID 2016; S. cerevisiae MEP2-GFP strain, flow cytometry GFP, 3 h; 100% = DMSO control level; GFP response vs DMSO, % at 10 µM; 330,000 compounds, 0.51% hits;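 active = GFP response versus DMSO above a set limit, roughly screen mean plus 3 SD, cut at about 180% in these data; inconclusive = fewer than 70 cells counted for a yeast strain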;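 also: median GFP fluorescence of the barcode-gated MEP2-GFP cells per well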
# RPL19A TOR yeast = modulators of TOR pathway RPL19A-GFP in S. cerevisiae. S. cerevisiae RPL19A-GFP strain, flow cytometry, 3 h; hits give low values. percent response vs DMSO, % at 10 µM. 330,000 compounds, 0.3% hits. AID 2025;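 active = percent response vs DMSO below 50%; inconclusive = fewer than 70 events counted for the yeast strain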;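 also: median channel GFP fluorescence of the barcoded RPL19A-GFP strain; ratio of sample median GFP to plate DMSO average so 100% = DMSO; lower means less RPL19A-GFP as with rapamycin TOR inhibition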
# CIT2 TOR yeast = yeast TOR pathway CIT2-GFP modulation; S. cerevisiae CIT2-GFP strain, flow cytometry, 3 h; 100 means same as DMSO wells; AID 2029; GFP response vs DMSO, % at 10 µM; 320,000 compounds, 0.065% hits;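 active = GFP response relative to DMSO above a set limit, near the screen mean plus 3 SD, cut at about 150% in these data; inconclusive = Fewer than 70 cells measured for a yeast strain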;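 also: ratio of well median GFP fluorescence to mean of DMSO wells on the plate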
# * marks the source's active call; other numbers are inactive results; ? = inconclusive; / = no result given; [ ] = remark or other dose.
SMILES,Efflux pump inh,AGP1 TOR yeast,LAP4 TOR yeast,MEP2-GFP yeast,RPL19A TOR yeast,CIT2 TOR yeast
Cc1cc(C)nc(NC(=O)c2ccc(Cl)cc2)n1,-0.1,107.3,104.3,108.7,99.5,104.8
COC(=O)c1ccc(CO/N=C/c2ccc(OC)cc2OC)cc1,0.7,16.8,76.2,216.9*[may fluoresce violet],65.2,?
Cc1cccc(C(=O)NCC(=O)N2CCN(c3ccccn3)CC2)c1,0.0,101.8,99.4,102.6,102.2,107.2
Cc1c(Cl)cccc1NC(=S)N(CCCN1CCOCC1)Cc1cccs1,0.2,96.9,95.3,127.8,102.7,98.7
CC(C)c1cc(NC(=O)C(C)(C)C)cc(C(C)C)c1O,0.1,22.7,90.5,202.2*[may fluoresce violet],54.6,?
COc1cc(NC(=O)c2ccccc2)ccc1NC(=O)c1cc2ccccc2o1,0.6,94.9,133.3,207.3*,107.4,145.2
CC1CCCN(C(=O)COC(=O)CNS(=O)(=O)c2ccc3ccccc3c2)C1 (stereo not given),-0.3,102.7,99.8,97.7,98.8,113.1
Cc1ccc(S(=O)(=O)NCCc2ccncc2)cc1,-0.1,17.4,99.8,222.6*[may fluoresce violet],62.2,?
NS(=O)(=O)c1ccc(NC(=O)Nc2ccc(C(F)(F)F)cc2)cc1,-0.1,102.7,94.9,95.7,92.7,91.8
COc1ccc(CN(C)C(=O)C23CC4CC(CC(C4)C2)C3)c(OC)c1,-0.2,?,?,?,47.1*[may fluoresce violet],?
CSc1ccc(NC(=O)N2CCN(c3nc4ccccc4s3)CC2)cc1,-0.1,?,94.0,212.2*[may fluoresce violet],59.7,?
COc1ccc(C2c3c(oc4ccccc4c3=O)C(=O)N2CCN2CCOCC2)cc1OC (stereo not given),-0.1,74.0,96.5,187.6*,53.5,90.3
CCC(C)c1c(O)nc(SCC(=O)N2CCCCCC2)[nH]c1=O (stereo not given),0.0,91.7,86.2,108.5,99.5,103.0
CN1CCN(C(=O)CC2C(=O)NCCN2Cc2ccc(-c3ccccc3)cc2)CC1 (stereo not given),-0.1,109.9,163.1*,258.8*,81.2,108.9
O=C(CN1C(=O)CCOc2ccccc21)Nc1ccc(Cl)c(S(=O)(=O)N2CCOCC2)c1,0.0,95.5,104.7,96.8,97.7,87.2
COc1ccc(OC)c(NC(=O)c2cccc3c2C(=O)N(C2CCCCC2)C3)c1,0.0,16.7,86.8,161.0,29.1*,111.3
Cc1cc(NC2CCCCC2)nc(NCc2ccccc2)n1,-0.2,108.4,103.0,114.3,111.5,115.0
N#Cc1ccccc1OCC(=O)NNC(=O)CNC(=O)c1ccc(Br)o1,0.0,101.5,104.5,103.2,94.1,92.6
O=S(=O)(Nc1cccc(-c2ccc(N3CCCCCC3)nn2)c1)c1ccccc1F,0.4,14.7,78.7,116.5,47.0*,99.1
CCCN1CCN(C(=O)Cn2ncc3c([nH]c4ccc(C)cc43)c2=O)CC1,-0.2,19.1,99.1,186.4*[may fluoresce violet],64.9,?
COc1c(C(C)C)cc(NC(C)=O)cc1C(C)C,0.1,104.0,95.5,104.0,100.3,96.2
CN(CCC1CCOCC1)C(=O)CC1C(=O)NCCN1Cc1c(F)cccc1Cl (stereo not given),0.1,103.7,103.0,96.9,101.2,102.5
O=C(O)c1cccc(NC(=O)c2ccc3c(c2)C(=O)N(c2ccccc2)C3=O)c1,-0.1,?,50.2,376.2*[may fluoresce violet],85.9,?
CC1CCN(c2ccc(-c3cccc(NC(=O)C(F)(F)F)c3)nn2)CC1,0.4,?,116.5,522.0*[may fluoresce violet],48.1*[may fluoresce violet],?
CC(C)[C@H](NC(=O)c1ccco1)C(=O)OCC(=O)Nc1cccc(F)c1,0.1,99.0,100.7,119.8,98.2,107.4
SMILES,Efflux pump inh,AGP1 TOR yeast,LAP4 TOR yeast,MEP2-GFP yeast,RPL19A TOR yeast,CIT2 TOR yeast
Cc1cccc2c(C(=O)O)c3cccc(C)c3nc12,-0.1,108.3,110.2,100.9,101.2,103.4
COCCCNC(=O)C1CCCN(S(=O)(=O)c2cccc3nsnc23)C1 (stereo not given),0.0,98.1,88.3,100.3,99.0,99.5
COc1ccc(C(=O)NC2CCN(CC(=O)NCc3ccccc3)CC2)cc1,0.0,62.8,93.7,505.5*[may fluoresce violet],60.5,?
O=C(CCS(=O)(=O)Cc1ccccc1F)NCCc1ccc(Cl)cc1,0.1,161.9*,/,517.6*,56.8,150.1*
CCCCOc1cccc(/C=C(\C#N)C(=O)NC2CC2)c1,0.0,83.2,174.8*,100.4,97.6,120.4
Cc1cc(Cl)ccc1N=c1ssnc1Cl,-0.2,85.2,156.7*,108.9,92.7,100.3
O=C(N/N=C/c1ccc(-c2ccc(Br)cc2)o1)c1ccc2c(c1)OCO2,0.1,90.0,162.0*,91.1,91.9,84.2
O=C(CC1S/C(=N/N=C2CCCCCC2)NC1=O)Nc1ccccc1C(F)(F)F (stereo not given),-0.2,?,71.1,181.7*[may fluoresce violet],46.0*[may fluoresce violet],?
COc1cc(/C=C2/SC(=S)N(Cc3ccccc3)C2=O)cc(Cl)c1O,0.9,93.0,90.2,114.6,105.1,101.3
CN1c2ccccc2N(C)C1(C)c1ccccc1,-0.2,20.2,91.6,185.7*[may fluoresce violet],39.2*[may fluoresce violet],?
CCCCn1c(=N)n(CC(O)COc2ccccc2)c2ccccc21 (stereo not given),0.1,102.1,103.9,93.9,98.0,102.2
CCC(C)N1C(=O)/C(=C/c2c(NCCCOC(C)C)nc3c(C)cccn3c2=O)SC1=S (stereo not given),0.8*,105.5,107.2,113.7,95.7,106.6
O=C(O)CC(c1cccc(Cl)c1)n1cccc1 (stereo not given),0.0,101.2,93.6,96.5,103.2,/
Cc1cc(C)c2c(N=NN3CCCCC3)[nH]nc2n1,-0.1,116.7,110.2,108.7,98.1,169.2*
COc1ccc(OC)c(Nc2nc(-c3cccc([N+](=O)[O-])c3)nc3ccccc23)c1,-0.1,24.9,84.4,183.9*[may fluoresce violet],29.7*[may fluoresce violet],?
O=C(Nc1ccc(F)cc1)C1CCC(N2C(=O)c3ccccc3C2=O)CC1 (stereo not given),0.0,103.4,103.8,110.7,100.4,103.3
c1ccc(CCNc2cnccn2)cc1,0.3,?,70.4,190.1*[may fluoresce violet],65.2,?
CCN(CC)N=Nc1[nH]nc2nc(C)cc(C)c12,0.0,132.6,137.7,151.7,105.7,157.4*
Cc1cc(C)nc(NC(=O)c2cccc(Cl)c2)n1,-0.1,?,88.8,724.6*[may fluoresce violet],17.1*[may fluoresce violet],?
